Measurements taken from PubChem BioAssay (NCI).
The panel holds about 83,000 compounds, 20% with a hit somewhere; the sample as a whole holds those more often.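 Interpretation: 100, growth as untreated; towards 0, rising growth inhibition; 0, no net growth; 0 to -100, cell death. Compounds scoring below 10 were considered active.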 A number with no mark means an inactive call. Activity calls are given as the source filed them.

tested on: HL-60(TB) leukemia; assay: NCI-60 one-dose screen, 48 h (100 = growth as untreated, 0 = no growth, -100 = all killed); conditions: 10 µM unless noted

Row | Structure (SMILES) | growth
1 | NC(N)=Nc1ccc(Oc2cccc(Nc3ccc(Cl)cc3)c2)cn1 | -69.4% (active)
2 | O=C(O)c1ccc(-n2c(=O)n(-c3cccc(C(F)(F)F)c3)c(=O)c3cc(-c4ccc(F)cc4F)ccc32)cc1 | -41.4% (active)
3 | Cn1c2ccccc2c2c3c(c4c5ccc(Br)cc5oc4c21)C(=O)N(O)C3=O | 73%
4 | N#Cc1c(-c2cccs2)cc(-c2cnccn2)nc1SCC(=O)NNC(=S)Nc1ccc(F)cc1 | 122%
5 | Cc1ccc2c(n1)C(=O)C(Cl)=C(Nc1cccc(C(C)C)c1)C2=O | 10.3%
6 | CC(=O)/C(N=Nc1ccc2oc(=O)ccc2c1)=C(\C)O | -15.3% (active)
7 | N/C(=N\C(N)=N\c1nc2ccccc2s1)c1ccc2ccccc2c1 | 99.8%
8 | Clc1ccc2[nH]cc(-c3cncn3CCc3ccc4c(c3)OCO4)c2c1 | 52.1%
9 | CCN1C(=O)N(CC)C2SC(N/N=C/c3ccccc3)=NC21 (configuration not stated) | 4% (active)
10 | CS(=O)(=O)Nc1cc(-c2ccc3ncc(C#N)c(NCc4ccccc4)c3c2)cnc1Cl | -29.2% (active)
11 | Cc1occc1-c1nc2s/c(=C/c3ccc(-c4cc(C(F)(F)F)ccc4Cl)o3)c(=O)n2n1 | 106%
12 | N#C/C(=C\c1ccc(-c2ccc(Cl)cc2Cl)o1)c1ccc(F)cc1 | 95.9%
13 | CC(C)=CCC[C@](C)(O)[C@H]1CC[C@]2(C)[C@@H]1CC[C@@H]1[C@@]3(C)CCC(NC(=O)c4ccccc4C(=O)O)C(C)(C)[C@@H]3CC[C@]12C (some centres not stated) | 90.2%
14 | C/C(=N\NC(=S)Nc1ccc(Br)cc1)c1cc2ccccc2oc1=O | 1.53% (active)
15 | O=C(CSc1nnc(-c2cccs2)n1-c1ccccc1)Nc1ccccc1 | 76%
16 | C[C@H]1c2[nH]c3ccccc3c2C[C@H]2C(=O)N(CCCCCCC(=O)NO)CC(=O)N21 | 108%
17 | Cc1ccc(NC(=O)c2ccc(CN3CCN(C)CC3)cc2)cc1Oc1ccc(-c2[nH]nc3ncnc(N)c23)cc1 | 126%
18 | N=c1c2cc(-c3ccccc3)oc2ncn1/N=C/c1ccc(Cl)cc1 | 116%
19 | CN1CCN(c2ccc(Nc3nc(NCCCNS(=O)(=O)c4ccccc4)c4sccc4n3)cc2)CC1 | -32.9% (active)

Row | Structure (SMILES) | growth
20 | O=S(=O)(NCCCNc1nccc(-c2[nH]c(-c3ccccc3)nc2-c2ccc(F)c(O)c2)n1)c1cccc2ccccc12 | 59.4%
21 | COc1ccc(-c2ccc3c4c(cccc24)C(=O)N(N2C(=O)c4cccc5cccc(c45)C2=O)C3=O)cc1 | 103%
22 | COc1ccc(-c2nc3cc(Cl)c(Cl)cc3n2CC(=O)N=Nc2c(O)[nH]c3ccc(Br)cc23)cc1 | 80.2%
23 | COC(=O)c1[nH]nc2c1C1(C(=O)N(C)c3ccccc31)C(C#N)=C(N)O2 (configuration not stated) | 107%
24 | O=C1/C(=C/C=C/c2ccco2)SC(=S)N1c1ccccc1 | 51.8%
25 | NS(=O)(=O)c1cccc(Nc2nc(SCC(=O)c3ccc(Cl)cc3)nc3ccccc23)c1 | 90.9%
26 | Cc1ccc(-c2nnc(SCc3ccc(O)c4ncccc34)n2-c2ccccc2)cc1 | 0.292% (active)
27 | CCN(CC)c1ccc(/C=N/NC(=O)c2ccc(S(N)(=O)=O)cc2)cc1 | 2.37% (active)
28 | N#C/C(=C\c1ccc(N2CCCCC2)cc1)C(=O)Nc1sc2c(c1C#N)CCC2 | 98.7%
29 | O=C1Nc2ccc(Cl)cc2/C1=C/c1ccc(OCc2ccc(F)cc2)cc1 | 94.6%
30 | COc1ccc2c(ccn2C(=O)N2c3ccccc3Sc3ccccc32)c1 | 13.7%
31 | O=c1[nH]c(Sc2sc3ccc(Cl)cc3c2CBr)nc(=S)[nH]1 | 21.7%
32 | O=C(/C=C/c1ccc(F)cc1)Nc1cccc2cccnc12 | 93.7%
33 | CCOC(=O)c1c(NCC(=O)Nc2ccc(Br)cc2)sc2c1CCCC2 | 28.9%
34 | O=S(=O)(Nc1ccc(C2CC2)cc1)c1ccc(-c2cnc(C3CC3)o2)cc1 | 38.9%
35 | Cc1cc2nc(C(Cl)Cl)nc(-c3cccs3)n2n1 | -25.4% (active)
36 | COc1ccc(-c2c3c(cn2Cc2cccc(OC)c2)-c2oncc2CCC3)cc1 | 100%
37 | CN1CCN(Cc2ccc(NC(=O)c3cncc(C#Cc4cnc5ccc(OCC(C)(C)O)nn45)c3)cc2C(F)(F)F)CC1 | 1.93% (active)
